Drawing on article PMC7862700, “An all-to-all approach to the identification of sequence-specific readers for epigenetic DNA modifications on cytosine”, this text covers binding signal for seven sequences.

What all share (assay): DAPPL (digital affinity profiling via proximity ligation, sequencing); 10 mM Tris-HCl pH 7.5, 50 mM NaCl, 1 mM DTT, 4% glycerol, room temperature, 30 min; GST-TFs on glutathione beads, 16-mer random dsDNA library, 0.1% formaldehyde crosslink after washing; high values mean tight binding
What all share (details): protein: recombinant; tags: N-terminal GST; dsDNA, one strand shown

Experiment [1] concerns the target T1, FLI1 (Homo sapiens, UniProt Q01543 1-452).
T1 sequence: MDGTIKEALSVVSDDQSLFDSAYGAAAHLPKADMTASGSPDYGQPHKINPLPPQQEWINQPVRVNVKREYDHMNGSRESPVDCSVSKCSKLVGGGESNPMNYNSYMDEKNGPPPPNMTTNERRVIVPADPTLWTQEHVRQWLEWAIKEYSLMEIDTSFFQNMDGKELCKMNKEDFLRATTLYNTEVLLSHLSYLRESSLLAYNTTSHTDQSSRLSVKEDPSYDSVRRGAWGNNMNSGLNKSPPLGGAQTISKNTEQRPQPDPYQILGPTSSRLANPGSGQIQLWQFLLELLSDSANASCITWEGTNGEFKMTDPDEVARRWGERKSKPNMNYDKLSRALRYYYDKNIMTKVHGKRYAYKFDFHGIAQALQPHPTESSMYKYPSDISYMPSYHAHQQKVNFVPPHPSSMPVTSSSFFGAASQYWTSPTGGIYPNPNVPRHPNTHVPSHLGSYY
The method, boiled down: (§1)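 Pools of DNA-barcoded human transcription factors, expressed in yeast as GST fusions on glutathione beads and combined with a tag-only sample, were incubated with 200 nmole of a 16-mer random double-stranded DNA library. Incubation took 30 min at room temperature in Tris/NaCl/DTT/glycerol buffer and was followed by washing, 0.1% formaldehyde crosslinking, proximity ligation (BsaI/T4 ligase, 1 h, 37 °C), PCR amplification and sequencing on an Illumina NextSeq500. Binding signal is the ratio of a hexamer's read frequency for a factor to its frequency for the tag-only sample.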

For experiment [2], the target named is T2, ELK1 (Homo sapiens, UniProt P19419 1-428).
T2 sequence: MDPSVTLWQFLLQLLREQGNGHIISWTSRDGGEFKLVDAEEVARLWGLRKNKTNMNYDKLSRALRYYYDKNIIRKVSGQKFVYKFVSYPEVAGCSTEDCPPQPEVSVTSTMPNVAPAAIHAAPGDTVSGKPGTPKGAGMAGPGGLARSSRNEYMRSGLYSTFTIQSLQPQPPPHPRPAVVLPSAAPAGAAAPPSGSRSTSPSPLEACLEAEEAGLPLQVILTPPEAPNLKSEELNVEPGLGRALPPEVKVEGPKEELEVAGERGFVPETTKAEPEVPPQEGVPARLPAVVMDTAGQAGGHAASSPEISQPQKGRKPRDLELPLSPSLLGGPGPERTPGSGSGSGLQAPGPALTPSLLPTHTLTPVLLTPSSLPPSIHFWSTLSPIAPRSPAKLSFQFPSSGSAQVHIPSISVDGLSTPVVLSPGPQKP
The method, boiled down:
as §1

Experiment [3] concerns the target T3, GABPA (Homo sapiens, UniProt Q06546 1-454).
T3 sequence: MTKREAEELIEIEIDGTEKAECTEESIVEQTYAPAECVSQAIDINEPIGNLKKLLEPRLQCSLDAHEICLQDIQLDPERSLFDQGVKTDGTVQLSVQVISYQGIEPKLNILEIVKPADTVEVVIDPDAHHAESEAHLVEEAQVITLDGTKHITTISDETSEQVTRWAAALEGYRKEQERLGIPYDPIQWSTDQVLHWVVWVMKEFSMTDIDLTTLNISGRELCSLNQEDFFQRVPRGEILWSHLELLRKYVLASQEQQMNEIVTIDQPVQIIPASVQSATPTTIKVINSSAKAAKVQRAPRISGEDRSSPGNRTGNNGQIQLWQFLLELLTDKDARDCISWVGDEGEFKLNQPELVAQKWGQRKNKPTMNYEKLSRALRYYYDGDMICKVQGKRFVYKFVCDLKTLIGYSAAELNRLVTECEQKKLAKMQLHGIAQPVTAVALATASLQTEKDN
An outline of the steps:
as §1

Experiment [4] addresses T4, ERG (Homo sapiens, UniProt P11308 1-479).
T4 sequence: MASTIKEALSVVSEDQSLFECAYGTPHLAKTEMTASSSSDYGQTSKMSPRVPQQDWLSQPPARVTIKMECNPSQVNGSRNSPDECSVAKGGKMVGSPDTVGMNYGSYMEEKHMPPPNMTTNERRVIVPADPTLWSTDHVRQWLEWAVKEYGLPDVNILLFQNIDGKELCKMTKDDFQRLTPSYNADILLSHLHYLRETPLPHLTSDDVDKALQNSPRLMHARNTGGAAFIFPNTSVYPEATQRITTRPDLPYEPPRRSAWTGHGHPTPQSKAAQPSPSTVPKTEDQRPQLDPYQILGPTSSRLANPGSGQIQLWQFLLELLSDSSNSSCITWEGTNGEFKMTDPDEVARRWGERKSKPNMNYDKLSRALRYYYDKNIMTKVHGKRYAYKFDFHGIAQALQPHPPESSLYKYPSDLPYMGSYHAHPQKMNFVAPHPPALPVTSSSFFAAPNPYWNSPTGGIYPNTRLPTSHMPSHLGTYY
An outline of the steps:
as §1

Experiment [5] concerns the target ELF1 (Homo sapiens, UniProt P32519 1-619). An outline of the steps: as §1
In experiment [6] the target is T5, EHF (Homo sapiens, UniProt Q9NZC4 1-300).
T5 sequence: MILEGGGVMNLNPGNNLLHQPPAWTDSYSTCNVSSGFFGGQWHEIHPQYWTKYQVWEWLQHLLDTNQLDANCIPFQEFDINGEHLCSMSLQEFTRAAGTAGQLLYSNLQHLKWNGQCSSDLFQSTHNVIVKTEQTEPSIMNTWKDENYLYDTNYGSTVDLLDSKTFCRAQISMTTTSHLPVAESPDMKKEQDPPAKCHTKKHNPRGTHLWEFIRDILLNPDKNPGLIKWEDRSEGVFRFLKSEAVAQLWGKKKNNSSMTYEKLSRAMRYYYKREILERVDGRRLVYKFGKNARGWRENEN
The method, boiled down: as §1

The target in experiment [7] is SPI1 (Homo sapiens, UniProt P17947 1-270). An outline of the steps:
as §1

Experiment [8] has as its target SPIB (Homo sapiens, UniProt Q01892 1-262). An outline of the steps: as §1
In experiment [9] the target is T6, ELK3 (Homo sapiens, UniProt P41970 1-407).
T6 sequence: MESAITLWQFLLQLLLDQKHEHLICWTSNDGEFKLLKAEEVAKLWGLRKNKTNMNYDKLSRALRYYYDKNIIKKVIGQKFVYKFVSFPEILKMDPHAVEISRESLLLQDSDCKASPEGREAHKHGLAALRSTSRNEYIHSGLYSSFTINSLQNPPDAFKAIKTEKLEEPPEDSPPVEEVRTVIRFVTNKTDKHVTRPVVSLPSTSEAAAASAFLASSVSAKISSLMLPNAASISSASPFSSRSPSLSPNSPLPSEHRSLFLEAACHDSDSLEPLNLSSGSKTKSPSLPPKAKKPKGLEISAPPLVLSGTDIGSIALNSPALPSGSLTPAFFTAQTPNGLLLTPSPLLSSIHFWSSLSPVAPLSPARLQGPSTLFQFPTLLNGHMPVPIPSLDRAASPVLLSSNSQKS
An outline of the steps: as §1

Chain of ELF1 (P32519 whole entry): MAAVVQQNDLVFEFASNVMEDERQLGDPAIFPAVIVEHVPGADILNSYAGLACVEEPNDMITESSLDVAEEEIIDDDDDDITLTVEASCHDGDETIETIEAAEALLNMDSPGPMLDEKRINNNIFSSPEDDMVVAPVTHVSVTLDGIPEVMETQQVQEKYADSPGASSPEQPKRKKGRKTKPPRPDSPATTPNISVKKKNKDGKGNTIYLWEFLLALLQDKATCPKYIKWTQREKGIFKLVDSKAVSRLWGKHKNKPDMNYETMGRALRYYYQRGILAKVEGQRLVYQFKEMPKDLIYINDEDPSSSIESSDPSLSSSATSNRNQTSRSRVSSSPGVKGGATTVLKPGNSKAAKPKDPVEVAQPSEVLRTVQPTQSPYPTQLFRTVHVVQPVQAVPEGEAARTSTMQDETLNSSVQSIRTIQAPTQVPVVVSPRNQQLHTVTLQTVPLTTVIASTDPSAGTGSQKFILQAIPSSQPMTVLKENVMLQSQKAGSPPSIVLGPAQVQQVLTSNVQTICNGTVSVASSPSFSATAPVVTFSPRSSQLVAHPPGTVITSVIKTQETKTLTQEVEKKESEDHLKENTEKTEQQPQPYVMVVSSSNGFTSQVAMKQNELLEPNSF
Chain of SPIB (Q01892 whole entry): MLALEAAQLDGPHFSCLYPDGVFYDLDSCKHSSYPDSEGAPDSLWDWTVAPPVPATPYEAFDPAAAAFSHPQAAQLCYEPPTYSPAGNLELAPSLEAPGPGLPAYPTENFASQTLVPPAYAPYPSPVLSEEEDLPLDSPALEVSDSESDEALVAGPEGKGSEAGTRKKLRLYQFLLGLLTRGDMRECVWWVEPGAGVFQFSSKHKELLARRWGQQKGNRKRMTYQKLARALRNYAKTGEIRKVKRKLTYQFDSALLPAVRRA

GATTAT: the binding signal was 1.04 fold enrichment (6-mer frequency, TF over GST control) in [1]; 1.1 fold enrichment (6-mer frequency, TF over GST control) in [2]; 1.1 fold enrichment (6-mer frequency, TF over GST control) in [3]; 1.06 fold enrichment (6-mer frequency, TF over GST control) in [4]; 1.02 fold enrichment (6-mer frequency, TF over GST control) in [5]; 1.09 fold enrichment (6-mer frequency, TF over GST control) in [6]. In addition, the binding signal in [7] is 1.03 fold enrichment (6-mer frequency, TF over GST control); in experiment [8], 1.11 fold enrichment (6-mer frequency, TF over GST control); in [9], 1.07 fold enrichment (6-mer frequency, TF over GST control).

Take ATTCTA: the binding signal in [1] is 1.34 fold enrichment (6-mer frequency, TF over GST control); in experiment [2], 1.21 fold enrichment (6-mer frequency, TF over GST control); in [3], 1.29 fold enrichment (6-mer frequency, TF over GST control); in experiment [4] it was 1.23 fold enrichment (6-mer frequency, TF over GST control); in [5] it was 1.3 fold enrichment (6-mer frequency, TF over GST control); in experiment [6], 1.21 fold enrichment (6-mer frequency, TF over GST control). For the same sequence, the binding signal in experiment [7] was 1.23 fold enrichment (6-mer frequency, TF over GST control); in [8], 1.22 fold enrichment (6-mer frequency, TF over GST control); in experiment [9], 1.18 fold enrichment (6-mer frequency, TF over GST control).

With TATCTC, the binding signal in experiment [1] is 1.19 fold enrichment (6-mer frequency, TF over GST control); in experiment [2], 1.32 fold enrichment (6-mer frequency, TF over GST control); in experiment [3], 1.39 fold enrichment (6-mer frequency, TF over GST control); in [4], 1.18 fold enrichment (6-mer frequency, TF over GST control); in [5] it was 1.29 fold enrichment (6-mer frequency, TF over GST control); in experiment [6], 1.35 fold enrichment (6-mer frequency, TF over GST control). In addition, the binding signal in [7] is 1.15 fold enrichment (6-mer frequency, TF over GST control); in experiment [8] it was 1.38 fold enrichment (6-mer frequency, TF over GST control); in experiment [9], 1.25 fold enrichment (6-mer frequency, TF over GST control).

Take ATACCC: the binding signal in experiment [1] is 1.18 fold enrichment (6-mer frequency, TF over GST control); in experiment [2], 1.17 fold enrichment (6-mer frequency, TF over GST control); in [3], 1.19 fold enrichment (6-mer frequency, TF over GST control); in experiment [4] it was 1.19 fold enrichment (6-mer frequency, TF over GST control); in experiment [5], 1.2 fold enrichment (6-mer frequency, TF over GST control); in experiment [6], 1.21 fold enrichment (6-mer frequency, TF over GST control). Also, the binding signal was 1.13 fold enrichment (6-mer frequency, TF over GST control) in experiment [7]; 1.14 fold enrichment (6-mer frequency, TF over GST control) in [8]; 1.13 fold enrichment (6-mer frequency, TF over GST control) in experiment [9].

Turning to CCTATC, the binding signal in experiment [1] was 1.27 fold enrichment (6-mer frequency, TF over GST control); in experiment [2], 1.27 fold enrichment (6-mer frequency, TF over GST control); in experiment [3] it was 1.13 fold enrichment (6-mer frequency, TF over GST control); in experiment [4], 1.15 fold enrichment (6-mer frequency, TF over GST control); in [5], 1.15 fold enrichment (6-mer frequency, TF over GST control); in [6], 1.18 fold enrichment (6-mer frequency, TF over GST control). In addition, the binding signal was 1.14 fold enrichment (6-mer frequency, TF over GST control) in experiment [7]; 1.31 fold enrichment (6-mer frequency, TF over GST control) in [8]; 1.45 fold enrichment (6-mer frequency, TF over GST control) in [9].

Turning to AATAGC, the binding signal in [1] was 1.17 fold enrichment (6-mer frequency, TF over GST control); in [2], 1.14 fold enrichment (6-mer frequency, TF over GST control); in [3], 1.17 fold enrichment (6-mer frequency, TF over GST control); in experiment [4], 1.12 fold enrichment (6-mer frequency, TF over GST control); in [5] it was 1.09 fold enrichment (6-mer frequency, TF over GST control); in [6], 1.23 fold enrichment (6-mer frequency, TF over GST control). Moreover, the binding signal was 1.15 fold enrichment (6-mer frequency, TF over GST control) in experiment [7]; 1.16 fold enrichment (6-mer frequency, TF over GST control) in experiment [8]; 1.1 fold enrichment (6-mer frequency, TF over GST control) in [9].

Consider TATCCT, for which the binding signal is 1.7 fold enrichment (6-mer frequency, TF over GST control) in experiment [1]; 1.79 fold enrichment (6-mer frequency, TF over GST control) in experiment [2]; 1.71 fold enrichment (6-mer frequency, TF over GST control) in experiment [3]; 1.9 fold enrichment (6-mer frequency, TF over GST control) in [4]; 1.73 fold enrichment (6-mer frequency, TF over GST control) in experiment [5]; 1.81 fold enrichment (6-mer frequency, TF over GST control) in experiment [6]. The binding signal in [7] was 1.74 fold enrichment (6-mer frequency, TF over GST control); in [8], 1.8 fold enrichment (6-mer frequency, TF over GST control); in experiment [9], 1.76 fold enrichment (6-mer frequency, TF over GST control).
